# Source: the supplement of paper PMC10849652
# Targets with a hit are over-represented here; the source holds about 7,900 in all. About 0.6% of all pairs of compound and target were hits.
# Compound: CC1=NC(=CC=C1)C2=C(N=C(N2)C(C)(C)C)C3=CC4=NC=CN=C4C=C3
# Experiment: log2 fold change, soluble protein after heating vs DMSO (PISA); higher = thermal stabilisation; K562 cells, 10 uM, 30 min; active = over 0.2 and 3.5 SD of the protein, either way, in both replicates (recomputed)
# Procedure, shortened: (§1)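 K562 cells at 2×10^6 cells/mL were given 10 μM compound for 30 min. Aliquots then went through 3 min of heating across 48°C-58°C, were pooled, and were extracted in PBS with 0.5% NP-40 at 4°C, and the supernatant after 21,000xg for 90 min was quantified by TMTpro 16plex LC-MS/MS with channel sums equalised. Thermal stability relative to control samples, from duplicates, is given as log2 fold change.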
# Sequence of UniProt Q5NDL2 (Q5NDL2 whole entry, looked up): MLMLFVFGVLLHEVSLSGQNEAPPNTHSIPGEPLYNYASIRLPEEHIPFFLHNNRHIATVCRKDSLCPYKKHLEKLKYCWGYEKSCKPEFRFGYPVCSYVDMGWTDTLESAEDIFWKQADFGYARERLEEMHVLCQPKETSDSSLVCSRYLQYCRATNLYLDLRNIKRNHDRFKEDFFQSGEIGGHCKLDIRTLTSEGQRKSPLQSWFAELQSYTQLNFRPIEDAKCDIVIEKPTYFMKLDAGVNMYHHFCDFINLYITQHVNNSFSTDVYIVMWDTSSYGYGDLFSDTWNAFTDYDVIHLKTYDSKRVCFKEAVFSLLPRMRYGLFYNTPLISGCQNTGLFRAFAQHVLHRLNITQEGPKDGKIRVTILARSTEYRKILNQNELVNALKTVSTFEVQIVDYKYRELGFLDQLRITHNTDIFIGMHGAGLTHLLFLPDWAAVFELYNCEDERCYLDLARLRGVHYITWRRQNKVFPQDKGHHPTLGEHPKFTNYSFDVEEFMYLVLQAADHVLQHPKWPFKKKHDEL
# Sequence of UniProt Q96LJ7 (Q96LJ7 whole entry, looked up): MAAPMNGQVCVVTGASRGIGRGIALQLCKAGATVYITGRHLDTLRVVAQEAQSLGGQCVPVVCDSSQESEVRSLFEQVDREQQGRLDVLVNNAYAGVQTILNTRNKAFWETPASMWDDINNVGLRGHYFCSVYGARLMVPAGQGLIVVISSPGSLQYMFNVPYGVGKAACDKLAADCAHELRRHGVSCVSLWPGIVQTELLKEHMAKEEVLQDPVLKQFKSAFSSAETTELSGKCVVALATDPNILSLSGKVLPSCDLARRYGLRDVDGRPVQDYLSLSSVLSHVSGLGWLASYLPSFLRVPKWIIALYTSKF
# Sequence of UniProt P23919 (P23919 whole entry, looked up): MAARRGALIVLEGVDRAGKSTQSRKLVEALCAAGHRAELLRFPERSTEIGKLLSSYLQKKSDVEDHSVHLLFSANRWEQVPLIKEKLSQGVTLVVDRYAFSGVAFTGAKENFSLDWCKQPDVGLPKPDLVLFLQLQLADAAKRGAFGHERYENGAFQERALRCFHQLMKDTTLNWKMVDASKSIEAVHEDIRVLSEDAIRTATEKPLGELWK
# Sequence of UniProt Q9H773 (Q9H773 whole entry, looked up): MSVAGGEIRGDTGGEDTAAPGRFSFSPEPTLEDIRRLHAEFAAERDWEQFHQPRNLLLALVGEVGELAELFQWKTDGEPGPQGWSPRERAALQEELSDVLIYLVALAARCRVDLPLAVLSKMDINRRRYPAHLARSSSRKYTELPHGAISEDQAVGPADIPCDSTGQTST
# Sequence of UniProt Q03468 (Q03468 whole entry, looked up): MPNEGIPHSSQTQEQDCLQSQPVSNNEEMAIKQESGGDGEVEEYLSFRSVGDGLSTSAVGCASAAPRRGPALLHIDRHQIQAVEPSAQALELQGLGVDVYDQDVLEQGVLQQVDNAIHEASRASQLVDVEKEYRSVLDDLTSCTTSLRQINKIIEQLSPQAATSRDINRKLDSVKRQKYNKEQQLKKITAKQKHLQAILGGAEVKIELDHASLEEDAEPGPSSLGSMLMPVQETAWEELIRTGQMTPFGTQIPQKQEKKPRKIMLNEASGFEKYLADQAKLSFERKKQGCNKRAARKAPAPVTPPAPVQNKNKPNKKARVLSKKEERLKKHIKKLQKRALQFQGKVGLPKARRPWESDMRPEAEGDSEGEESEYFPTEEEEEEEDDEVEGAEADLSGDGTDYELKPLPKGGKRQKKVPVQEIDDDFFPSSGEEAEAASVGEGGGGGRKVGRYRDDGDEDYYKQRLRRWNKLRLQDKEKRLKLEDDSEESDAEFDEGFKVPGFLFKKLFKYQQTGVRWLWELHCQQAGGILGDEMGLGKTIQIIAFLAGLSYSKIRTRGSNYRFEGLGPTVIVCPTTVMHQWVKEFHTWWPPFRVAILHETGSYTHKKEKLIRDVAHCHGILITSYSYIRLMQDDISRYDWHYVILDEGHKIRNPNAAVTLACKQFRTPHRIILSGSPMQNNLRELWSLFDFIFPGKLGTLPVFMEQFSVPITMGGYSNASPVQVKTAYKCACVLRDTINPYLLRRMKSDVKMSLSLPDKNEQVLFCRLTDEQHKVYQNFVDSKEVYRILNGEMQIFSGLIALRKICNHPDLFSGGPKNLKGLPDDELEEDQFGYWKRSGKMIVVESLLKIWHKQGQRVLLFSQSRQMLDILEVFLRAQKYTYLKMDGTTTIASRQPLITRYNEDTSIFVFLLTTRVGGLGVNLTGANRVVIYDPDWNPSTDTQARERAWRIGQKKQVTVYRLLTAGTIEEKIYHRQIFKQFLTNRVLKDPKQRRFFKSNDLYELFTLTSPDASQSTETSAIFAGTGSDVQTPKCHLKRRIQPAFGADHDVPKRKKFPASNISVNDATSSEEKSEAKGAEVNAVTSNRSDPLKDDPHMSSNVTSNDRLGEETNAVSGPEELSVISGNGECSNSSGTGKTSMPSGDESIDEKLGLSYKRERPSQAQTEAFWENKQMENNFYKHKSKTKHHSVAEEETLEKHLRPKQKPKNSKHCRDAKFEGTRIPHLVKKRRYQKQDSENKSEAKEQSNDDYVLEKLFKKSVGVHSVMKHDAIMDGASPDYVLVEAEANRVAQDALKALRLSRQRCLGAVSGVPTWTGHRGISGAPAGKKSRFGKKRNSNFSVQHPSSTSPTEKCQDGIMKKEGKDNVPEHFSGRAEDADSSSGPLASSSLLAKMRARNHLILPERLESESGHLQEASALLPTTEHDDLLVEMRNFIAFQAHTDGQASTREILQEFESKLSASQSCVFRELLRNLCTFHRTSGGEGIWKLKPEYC
# Sequence of UniProt Q16254 (Q16254 whole entry, looked up): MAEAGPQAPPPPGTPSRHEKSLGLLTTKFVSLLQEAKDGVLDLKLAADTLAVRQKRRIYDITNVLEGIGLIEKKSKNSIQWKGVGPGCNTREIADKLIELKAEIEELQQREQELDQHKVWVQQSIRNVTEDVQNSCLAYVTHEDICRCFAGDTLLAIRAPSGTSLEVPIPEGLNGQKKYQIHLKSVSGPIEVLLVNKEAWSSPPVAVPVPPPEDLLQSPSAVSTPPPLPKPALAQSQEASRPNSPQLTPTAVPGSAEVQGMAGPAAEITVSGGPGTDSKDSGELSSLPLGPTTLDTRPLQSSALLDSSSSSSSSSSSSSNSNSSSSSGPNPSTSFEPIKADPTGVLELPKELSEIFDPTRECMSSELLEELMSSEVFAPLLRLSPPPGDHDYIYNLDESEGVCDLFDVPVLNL
# Sequence of UniProt Q96GE9 (Q96GE9 whole entry, looked up): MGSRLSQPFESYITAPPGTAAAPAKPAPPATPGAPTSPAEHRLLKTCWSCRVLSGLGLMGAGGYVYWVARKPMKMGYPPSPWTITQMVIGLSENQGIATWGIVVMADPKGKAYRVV
# Sequence of UniProt Q14118 (Q14118 whole entry, looked up): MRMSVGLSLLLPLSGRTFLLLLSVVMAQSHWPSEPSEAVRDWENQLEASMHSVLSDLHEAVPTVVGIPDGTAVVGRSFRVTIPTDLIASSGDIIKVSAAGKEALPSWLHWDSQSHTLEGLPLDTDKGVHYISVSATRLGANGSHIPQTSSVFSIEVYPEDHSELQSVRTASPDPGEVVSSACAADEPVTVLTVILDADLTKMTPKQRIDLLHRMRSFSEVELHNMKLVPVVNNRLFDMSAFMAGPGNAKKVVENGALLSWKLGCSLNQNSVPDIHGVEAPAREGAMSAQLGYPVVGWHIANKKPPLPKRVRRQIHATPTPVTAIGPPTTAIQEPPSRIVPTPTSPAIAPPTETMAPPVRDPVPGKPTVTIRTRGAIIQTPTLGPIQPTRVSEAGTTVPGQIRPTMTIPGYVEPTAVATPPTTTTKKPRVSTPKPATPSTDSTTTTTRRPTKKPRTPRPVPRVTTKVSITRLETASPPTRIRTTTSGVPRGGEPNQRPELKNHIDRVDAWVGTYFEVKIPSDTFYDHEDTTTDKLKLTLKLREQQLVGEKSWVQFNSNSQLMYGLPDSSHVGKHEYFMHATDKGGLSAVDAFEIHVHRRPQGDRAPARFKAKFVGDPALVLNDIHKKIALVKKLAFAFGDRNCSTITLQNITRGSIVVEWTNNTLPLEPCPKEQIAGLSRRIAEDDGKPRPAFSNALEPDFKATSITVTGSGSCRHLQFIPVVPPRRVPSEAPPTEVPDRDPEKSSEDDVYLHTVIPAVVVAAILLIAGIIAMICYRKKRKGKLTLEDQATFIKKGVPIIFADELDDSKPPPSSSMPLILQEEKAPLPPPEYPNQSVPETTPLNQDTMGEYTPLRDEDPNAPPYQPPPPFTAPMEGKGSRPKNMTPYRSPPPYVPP
# Sequence of UniProt Q0VG06 (Q0VG06 whole entry, looked up): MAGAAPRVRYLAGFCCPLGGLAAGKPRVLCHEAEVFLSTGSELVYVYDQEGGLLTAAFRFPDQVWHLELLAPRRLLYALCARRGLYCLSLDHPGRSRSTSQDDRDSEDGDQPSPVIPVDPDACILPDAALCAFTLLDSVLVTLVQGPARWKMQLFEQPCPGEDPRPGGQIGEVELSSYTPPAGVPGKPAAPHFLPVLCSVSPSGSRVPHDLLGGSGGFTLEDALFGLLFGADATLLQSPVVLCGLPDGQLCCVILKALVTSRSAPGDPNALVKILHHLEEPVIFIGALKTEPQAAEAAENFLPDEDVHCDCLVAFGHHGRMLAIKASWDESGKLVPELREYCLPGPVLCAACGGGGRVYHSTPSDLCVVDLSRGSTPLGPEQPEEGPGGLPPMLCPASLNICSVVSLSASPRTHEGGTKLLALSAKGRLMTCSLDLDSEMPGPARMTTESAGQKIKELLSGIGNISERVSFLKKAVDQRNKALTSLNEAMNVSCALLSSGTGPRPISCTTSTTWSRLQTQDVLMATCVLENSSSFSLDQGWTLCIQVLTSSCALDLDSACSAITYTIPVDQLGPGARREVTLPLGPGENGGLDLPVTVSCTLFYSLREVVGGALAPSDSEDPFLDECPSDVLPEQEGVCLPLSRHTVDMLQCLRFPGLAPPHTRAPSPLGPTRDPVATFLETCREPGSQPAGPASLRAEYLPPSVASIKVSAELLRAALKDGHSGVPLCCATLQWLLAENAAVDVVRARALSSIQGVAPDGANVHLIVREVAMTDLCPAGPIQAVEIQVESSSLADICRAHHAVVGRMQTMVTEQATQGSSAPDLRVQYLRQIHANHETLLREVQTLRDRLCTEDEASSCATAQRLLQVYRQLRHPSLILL
row,Target,log2 fold change
1,CTSH (UniProt P09668),0.093 (inactive)
2,E2F4 (UniProt Q16254),0.079 (inactive)
3,DCP2 (UniProt Q8IU60),-0.089 (inactive)
4,DTYMK (UniProt P23919),0.015 (inactive)
5,EOGT (UniProt Q5NDL2),-0.052 (inactive)
6,DCTPP1 (UniProt Q9H773),0.008 (inactive)
7,DHPS (UniProt P49366),0.161 (inactive)
8,DHRS1 (UniProt Q96LJ7),-0.202 (inactive)
9,EXOC2 (UniProt Q96KP1),0.027 (inactive)
10,DMAC1 (UniProt Q96GE9),0.005 (inactive)
11,FAAP100 (UniProt Q0VG06),0.066 (inactive)
12,DNAH5 (UniProt Q8TE73),-0.036 (inactive)
13,ERCC6 (UniProt Q03468),-0.038 (inactive)
14,ERLIN2 (UniProt O94905),-0.037 (inactive)
15,DAG1 (UniProt Q14118),0.001 (inactive)
16,EHBP1L1 (UniProt Q8N3D4),-0.043 (inactive)

# Compound: CCCCN(Cc1ccc(C(=O)NO)cc1)C(=O)Nc1ccccc1 [Nexturastat A]
# Experiment: as above
# Procedure, shortened: as §1
row,Target,log2 fold change
1,FAM3A (UniProt P98173),-0.304 (active)
2,CTSZ (UniProt Q9UBR2),-0.009 (inactive)
3,DMXL1 (UniProt Q9Y485),0.044 (inactive)
4,EXTL2 (UniProt Q9UBQ6),-0.163 (inactive)
5,CUEDC2 (UniProt Q9H467),-0.019 (inactive)
6,CYFIP1 (UniProt Q7L576),-0.043 (inactive)
7,ECH1 (UniProt Q13011),-0.032 (inactive)
8,FAM114A2 (UniProt Q9NRY5),-0.053 (inactive)
9,EFCAB14 (UniProt O75071),-0.032 (inactive)
10,DDX46 (UniProt Q7L014),-0.069 (inactive)
11,FAM177A1 isoform 2 (UniProt Q8N128),-0.064 (inactive)
12,DPH5 isoform 5 (UniProt Q9H2P9),-0.079 (inactive)
13,DNAJB12 (UniProt Q9NXW2),0.044 (inactive)
14,EXOC4 (UniProt Q96A65),0.209 (inactive)
15,DTNBP1 (UniProt Q96EV8),-0.022 (inactive)
16,DYNC1LI2 (UniProt O43237),0.646 (active)
17,EBNA1BP2 (UniProt Q99848),0.438 (inactive)
18,EEF1B2 (UniProt P24534),0.031 (inactive)
19,DCUN1D1 (UniProt Q96GG9),0.018 (inactive)
20,DLD (UniProt P09622),-0.058 (inactive)

row,Target,log2 fold change
1,DNAJC7 (UniProt Q99615),-0.01 (inactive)
2,DCAF6 isoform 3 (UniProt Q58WW2),-0.041 (inactive)
3,FAM50A (UniProt Q14320),-0.069 (inactive)
4,CTSH (UniProt P09668),-0.047 (inactive)
5,E2F4 (UniProt Q16254),0.034 (inactive)
6,DCP2 (UniProt Q8IU60),0.174 (inactive)
7,DTYMK (UniProt P23919),-0.009 (inactive)
8,EOGT (UniProt Q5NDL2),0.033 (inactive)
9,DCTPP1 (UniProt Q9H773),0.067 (inactive)
10,DHPS (UniProt P49366),-0.079 (inactive)
11,DHRS1 (UniProt Q96LJ7),0.096 (inactive)
12,EXOC2 (UniProt Q96KP1),0.058 (inactive)
13,DMAC1 (UniProt Q96GE9),-0.071 (inactive)
14,FAAP100 (UniProt Q0VG06),-0.327 (active)
15,DNAH5 (UniProt Q8TE73),-0.021 (inactive)
16,ERCC6 (UniProt Q03468),-0.126 (inactive)
17,ERLIN2 (UniProt O94905),0.104 (inactive)
18,DAG1 (UniProt Q14118),-0.005 (inactive)
19,EHBP1L1 (UniProt Q8N3D4),0.011 (inactive)

# Compound: CCCS(=O)(=O)Nc1ccc(F)c(C(=O)c2c[nH]c3ncc(-c4ccc(Cl)cc4)cc23)c1F [vemurafenib]
# Experiment: as above
# Procedure, shortened: as §1
row,Target,log2 fold change
1,FAM3A (UniProt P98173),0.015 (inactive)
2,CTSZ (UniProt Q9UBR2),-0.026 (inactive)
3,DMXL1 (UniProt Q9Y485),0.008 (inactive)
4,EXTL2 (UniProt Q9UBQ6),-0.002 (inactive)
5,CUEDC2 (UniProt Q9H467),0.009 (inactive)
6,CYFIP1 (UniProt Q7L576),0.026 (inactive)
7,ECH1 (UniProt Q13011),0.012 (inactive)
8,FAM114A2 (UniProt Q9NRY5),0.001 (inactive)
9,EFCAB14 (UniProt O75071),-0.049 (inactive)
10,DDX46 (UniProt Q7L014),0.099 (inactive)
11,FAM177A1 isoform 2 (UniProt Q8N128),-0.061 (inactive)
12,DPH5 isoform 5 (UniProt Q9H2P9),-0.041 (inactive)
13,DNAJB12 (UniProt Q9NXW2),0.008 (inactive)
14,EXOC4 (UniProt Q96A65),-0.003 (inactive)
15,DTNBP1 (UniProt Q96EV8),0.021 (inactive)
16,DYNC1LI2 (UniProt O43237),0.001 (inactive)
17,EBNA1BP2 (UniProt Q99848),-0.042 (inactive)
18,EEF1B2 (UniProt P24534),0.024 (inactive)
19,DCUN1D1 (UniProt Q96GG9),0.008 (inactive)
20,DLD (UniProt P09622),-0.021 (inactive)

row,Target,log2 fold change
1,DNAJC7 (UniProt Q99615),0.029 (inactive)
2,DCAF6 isoform 3 (UniProt Q58WW2),-0.032 (inactive)
3,FAM50A (UniProt Q14320),0.049 (inactive)
4,CTSH (UniProt P09668),0.023 (inactive)
5,E2F4 (UniProt Q16254),-0.001 (inactive)
6,DCP2 (UniProt Q8IU60),0.064 (inactive)
7,DTYMK (UniProt P23919),-0.017 (inactive)
8,EOGT (UniProt Q5NDL2),-0.05 (inactive)
9,DCTPP1 (UniProt Q9H773),0.126 (inactive)
10,DHPS (UniProt P49366),0.067 (inactive)
11,DHRS1 (UniProt Q96LJ7),0.29 (inactive)
12,EXOC2 (UniProt Q96KP1),0.041 (inactive)
13,DMAC1 (UniProt Q96GE9),-0.18 (inactive)
14,FAAP100 (UniProt Q0VG06),0 (inactive)
15,DNAH5 (UniProt Q8TE73),-0.077 (inactive)
16,ERCC6 (UniProt Q03468),0.064 (inactive)
17,ERLIN2 (UniProt O94905),-0.062 (inactive)
18,DAG1 (UniProt Q14118),0.005 (inactive)
19,EHBP1L1 (UniProt Q8N3D4),0.034 (inactive)
